ADAM17 inh = ADAM17 inhibitors, primary screen, biochemical, QFRET | Disintegrin and metalloproteinase domain-containing protein 17 (Homo sapiens), P78536 | recombinant ADAM17, EDANS/DABCYL FRET peptide cleavage | inhibition, % at 6.95 µM | 0.83% of 370,000 active | AID 720648, 2013;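 active = inhibition above the mean of compounds lying between control limits plus 3 SD, set per campaign, cut at about 8.5% in these data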;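 also: 0% = DMSO-only wells as the low control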
GRIN3A LBD mod = binders of NR3A ligand-binding domain, primary screen, biophysical, differential scanning fluorimetry, uHTS; Glutamate receptor ionotropic, NMDA 3A (GRIN3A) ligand-binding domain; NR3A LBD differential scanning fluorimetry, Tm shift; 0% = protein alone, 100% = glycine-bound protein; Tm shift relative to glycine control, % at 25 µM; 2.5% of 340,000 active; AID 1259313, 2017;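 active = melting temperature shift of at least 10% of the positive control shift, at one fixed dose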
ADAM10 inh = human ADAM10 inhibitors, primary screen, biochemical, QFRET, HTS; Disintegrin and metalloproteinase domain-containing protein 10 (Homo sapiens), O14672; recombinant ADAM10, EDANS/DABCYL FRET peptide cleavage, 3 h; inhibition, % at 7 µM; 0.62% of 370,000 active; AID 720582, 2013;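 active = inhibition above a per-campaign cutoff equal to the mean of compounds falling between control-based bounds plus 3 SD, cut at about 20% in these data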;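 also: 0% = DMSO wells while the 100% control is not disclosed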
Target sequence (O14672 214-748 limits assumed): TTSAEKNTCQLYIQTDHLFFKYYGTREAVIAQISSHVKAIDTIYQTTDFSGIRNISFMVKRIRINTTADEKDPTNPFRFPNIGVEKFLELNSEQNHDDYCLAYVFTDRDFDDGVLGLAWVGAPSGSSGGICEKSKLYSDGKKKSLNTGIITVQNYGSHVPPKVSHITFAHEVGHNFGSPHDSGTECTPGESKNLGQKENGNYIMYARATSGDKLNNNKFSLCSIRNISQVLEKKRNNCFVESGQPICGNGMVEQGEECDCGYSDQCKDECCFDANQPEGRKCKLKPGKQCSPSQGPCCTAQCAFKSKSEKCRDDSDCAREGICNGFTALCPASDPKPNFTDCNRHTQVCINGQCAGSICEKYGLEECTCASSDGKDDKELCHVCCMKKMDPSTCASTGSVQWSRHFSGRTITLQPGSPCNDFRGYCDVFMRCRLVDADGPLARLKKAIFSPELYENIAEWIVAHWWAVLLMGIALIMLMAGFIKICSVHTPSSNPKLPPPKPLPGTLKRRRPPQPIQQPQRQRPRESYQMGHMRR
proKLK7 act = proKLK7 zymogen activators, primary screen, biochemical, fluorescence intensity | Kallikrein-7 (Homo sapiens), P49862 | purified proKLK7, EDANS-DABCYL substrate fluorescence; 100% is mature enzyme control, 0% vehicle | activation, % at 7 µM | 0.9% of 370,000 active | AID 652039, 2013;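 active = activation above the mean of all tested compounds plus 3 SD, computed per campaign excluding outliers beyond control limits, cut at about 13% in these data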
FAS-TE inh = FAS thioesterase domain inhibitors, primary screen, biochemical, fluorescence intensity, uHTS; 0.67% of 360,000 active; Fatty acid synthase (Homo sapiens), P49327; recombinant FAS-TE, OMFH fluorogenic substrate, fluorescence endpoint; inhibition, % at 15 µM;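 active = compounds whose normalised, plate-corrected inhibition of enzyme fluorescence in the single-dose primary screen is 50% or more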;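 also: 0% = DMSO with enzyme and 100% = substrate without enzyme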
* hit, by the source's call; / = no result shown. Most compounds without a hit are left out; they make up all but 4.6% or so of the library.

SMILES | ADAM17 inh | GRIN3A LBD mod | ADAM10 inh | proKLK7 act | FAS-TE inh
O=C(/C=C/c1cccc([N+](=O)[O-])c1)Nc1cccc(NC(=O)c2cccs2)c1 | 8 | 11* | 17 | 0 | 34
CN1C(=O)[C@@]2(O[C@H]3C=CC=CN3C3=C2C(=O)CCC3)c2cc([N+](=O)[O-])ccc21 | 1 | / | 7 | 0 | /
COc1ccc(-c2cc(C(F)(F)F)n3nc(C(=O)NCCN4CCOCC4)cc3n2)cc1 | -150 | -2 | -424 | -11 | -7
Oc1ccccc1/C=N/n1c2ccccc2c2ccccc21 | -3 | 19* | -5 | -1 | 20
COc1ccc(/C=N/NC(=O)CCCOc2ccc(Cl)cc2Cl)cc1 | 1 | 16* | 6 | 0 | 32
O/C(=C\c1nc2ccccc2nc1/C=C(\O)c1ccccc1)c1ccccc1 | / | 22* | / | / | -12
CC(C)C[C@H]1CNC(=S)N1CC1CCCN1C[C@H](CC(C)C)N1C[C@H](Cc2ccc(O)cc2)N(CC2CCCCC2)C1=S (some centres undefined) | -2 | 12* | 0 | 0 | -102
O=C(CSc1ccccn1)C12CC3CC(CC(C3)C1)C2 | 2 | 12* | 4 | 0 | 19
C=CCN1[C@H](CO)[C@H](c2ccccc2)[C@@H]1C#N | -4 | / | -8 | 0 | /
CC1(C)Cc2c(C#N)c(SCCO)nc(N3CCOCC3)c2CO1 | -4 | -4 | -4 | 0 | -7
O=C(NCCCN1CCN(c2ccc(F)cc2)CC1)NCc1ccccc1 | 4 | / | 3 | 0 | /
COc1cc2ccccc2cc1C(=O)Nc1nccs1 | -21 | 3 | -98 | 0 | -2
CN(N=O)c1ccc(CC2CCc3ccccc32)cc1 (centres undefined) | -4 | 15* | 3 | -1 | 23
O=C(/C=C/c1ccccc1)Nc1ccc2c(c1)C(=O)NC2=O | -11 | 14* | -46 | -2 | 2
O=C(NCc1ccc(Cl)cc1)c1ccc(-c2ccccc2C(F)(F)F)o1 | 7 | 438* | 14 | 0 | 24
COc1ccc(OC)c(NC(=O)c2ccc(OCC(=O)N3CCOCC3)c(OC)c2)c1 | -3 | 22* | 1 | 0 | -3
Cc1cc(Nc2ccc(Br)cc2)nc(-c2ccccc2O)n1 | 0 | 29* | 5 | 6 | 32
CCOC(=O)Cn1c(S(=O)(=O)Cc2ccc(F)cc2)nc(-c2ccccc2)c1-c1ccccc1 | 2 | 0 | 3 | 0 | 28
CCCCCCn1c(=O)c(-c2ccccc2)c(O)c2ccccc21 | -6 | 12* | -7 | 0 | -6
CCCCNC(=O)C[C@@H]1C(=O)N(Cc2ccc(OC)cc2)/C2=C/CCCCC[C@@]21C(=O)OCC | 6 | / | 4 | 0 | /
COC(=O)c1ccc(NC(=S)NCCc2ccccc2C)cc1 | 5 | 29* | 17 | 0 | 15
C/C(=N/NS(=O)(=O)c1ccc(C)cc1)c1c[nH]c2ccccc12 | -3 | -10 | 8 | 0 | 0
CCOC(=O)[C@]12CCCCC/C=C\1N(CCc1ccc(Cl)cc1)C(=O)[C@H]2CC(=O)N1CCCCC1 | -1 | / | -1 | 0 | /
CSc1cccc(NC(=O)Nc2nc3c(C)cccc3s2)c1 | -3 | 18* | -5 | 0 | -1
CN[C@H]1C[C@H]2c3[nH]c4cccc(-c5cccc(F)c5)c4c3CCN2C(=O)[C@H]1[C@H](C)O | -140 | / | -358 | -6 | /
SMILES | ADAM17 inh | GRIN3A LBD mod | ADAM10 inh | proKLK7 act | FAS-TE inh
CCCCNc1ccc2c(c1)OC[C@@H](Cc1ccccc1)NS2(=O)=O | 0 | / | 0 | 0 | /
Cc1c(O)ccc2c(=O)c(Oc3ccccc3)coc12 | 0 | 0 | 5 | -2 | -4
CC[C@@H]1C(c2ccc(F)cc2)=NN(c2ccc(Br)cc2)[C@H]1C(=O)N1CCOC1=O | -58 | 19* | -220 | 3 | 34
COc1ccc(Cn2c(C)c(CC(=O)Nc3ccc(Oc4cccnc4)c(C)c3)c3ccccc32)cc1 | 2 | / | -2 | 0 | /
CC(C)CCN(C)C1CCN(C(=O)Nc2ccccc2)CC1 | -1 | / | -8 | 0 | /
O=C(Nc1ccc(Cl)c(Cl)c1)Nc1nnc(-c2ccncc2)s1 | -9 | 13* | -24 | 0 | 5
COCc1[nH]nc2c1C(c1ccc(F)cc1)N(Cc1ccccc1)C2=O (centres undefined) | 0 | / | 4 | 1 | /
COc1ccc(NC(=O)c2ccc3c(=O)n(-c4ccc(OC)cc4OC)c(=S)[nH]c3c2)c(OC)c1 | 3 | 0 | 7 | 0 | 6
O=[N+]([O-])c1ccc(NC2CCCC2)cc1 | 1 | 2 | 8 | 0 | 3
COc1ccc(-n2c(=S)[nH]c3cc(C(=O)Nc4ccc(C)c(F)c4)ccc3c2=O)c(OC)c1 | 8 | 13* | 8 | -1 | 16
Cc1ccccc1C(=O)Nc1ccc(C(=O)N/N=C/c2ccc(F)cc2)cc1 | 0 | 26* | -12 | 0 | -3
CCOC(=O)[C@]12CCCC3=C1N(CCC3)C(=O)[C@@H](CC(=O)N1CCC(c3ccccc3)CC1)C2 | -3 | / | -2 | 0 | /
CCOC(=O)[C@]12CCCC=C1N(Cc1ccc(OC)cc1)C(=O)[C@@H]2CC(=O)N1CCCC1 | 5 | / | 9 | 0 | /
CN(C)S(=O)(=O)N1CCC(Oc2ccc(C(=O)NCCc3cscn3)cc2)CC1 | -7 | 13* | -8 | 0 | 0
O=C(NC(=S)N1CCN(c2ccc(F)cc2)CC1)C12CC3CC(CC(C3)C1)C2 | -1 | 4 | 5 | 1 | 7
CN(C(=O)c1cccc(NC(=O)Cc2ccc(NC(=O)C3CCN(S(=O)(=O)c4cccc([N+](=O)[O-])c4)CC3)cc2)c1)C1CC1 | 2 | 0 | -3 | 0 | 7
CN1CCN(C(=S)c2ccc(Cl)cc2)CC1 | -1 | 10* | 7 | 0 | -3
O=C1N[C@@H](Cc2ccccc2)COC(=O)[C@H](Cc2ccc(F)cc2)C/C=C\C[C@H]1CC(=O)N(CCO)Cc1ccccc1 | 4 | -11 | 9 | 0 | 18
CCCc1cc(=O)n2[nH]c(C)c(-c3ccccc3)c2n1 | -8 | 1 | -20 | -5 | -6
C=CCN1C(=O)[C@H](CC(=O)NCc2cccs2)[C@@]2(C(=O)OCC)CCCC=C12 | -5 | / | 0 | 0 | /
COc1ccc(/C=N/NC(=O)c2cc[n+]([O-])cc2)cc1 | -2 | -1 | 0 | -1 | -4
C[C@H]1[C@@H](OC(=O)Nc2ccc(C#N)cc2)CC[C@@]23CCCN2C(=O)CCC[C@@H]13 | 1 | / | 3 | / | /

High-throughput results (PubChem)
